NOMO-1 viab – STK33 inhibitor candidate reducing NOMO-1 cell viability; NOMO-1 AML viability, CellTiter-Glo luminescence, 72 h; inhibition, % (no concentration beside the values); 37,000 compounds, 7.5% hits; in the data active = inhibition above about 80%; inconclusive = no clear call, values can overlap the other calls
PD-1 reversal – activators reversing PD-1 mediated T-cell inhibition; primary human CD4 T cells, PD-L1 beads, CellTiter-Glo 96 h; activation, % (concentration not given with the values); 29,000 tested, under 10 active; AID 2316; call rule not given here;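 note: 0% = median vehicle wells and 100% = positive control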
STK33 inh – human STK33 kinase inhibition; ADP-Glo luminescence, MBP substrate; inhibition, % at 12.5 µM; 27,000 compounds, 0.44% hits; AID 2322; in the data active = inhibition above about 20%; inconclusive = no clear call, values can overlap the other calls
Target sequence (Q9BYT3 whole entry, looked up): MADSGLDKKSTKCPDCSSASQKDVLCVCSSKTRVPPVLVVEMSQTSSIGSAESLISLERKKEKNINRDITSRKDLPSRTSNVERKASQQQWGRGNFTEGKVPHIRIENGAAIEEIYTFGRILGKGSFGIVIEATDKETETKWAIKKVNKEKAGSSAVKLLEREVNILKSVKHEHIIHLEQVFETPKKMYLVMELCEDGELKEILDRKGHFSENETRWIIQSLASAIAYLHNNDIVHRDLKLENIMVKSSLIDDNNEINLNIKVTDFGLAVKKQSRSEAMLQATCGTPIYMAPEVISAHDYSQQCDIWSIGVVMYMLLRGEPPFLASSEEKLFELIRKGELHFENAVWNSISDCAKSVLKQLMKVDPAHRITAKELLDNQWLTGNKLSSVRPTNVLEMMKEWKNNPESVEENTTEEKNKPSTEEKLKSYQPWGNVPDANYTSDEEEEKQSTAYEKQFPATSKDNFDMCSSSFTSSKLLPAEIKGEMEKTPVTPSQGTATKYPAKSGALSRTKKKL
* = called active by the depositor; ? = inconclusive; . = no result given. The entries come from a sample that favours hits as a whole.

SMILES	NOMO-1 viab	PD-1 reversal	STK33 inh
O=Cc1c2[nH]c3ccccc3c2cc2[nH]c3ccccc3c12	25	.	-2
C[C@H](CO)N1C[C@H](C)[C@H](CN(C)Cc2ccc3c(c2)OCO3)Oc2ccc(NC(=O)Nc3ccc(C(F)(F)F)cc3)cc2C1=O	99*	0	-1
Cc1cc(C)c(NC(=O)CN(c2ccc(F)cc2)S(C)(=O)=O)c(C)c1	-4	4	-3
CC(C)(C)C1CCc2c(sc(NC(=O)COc3ccc(Cl)cc3)c2C(N)=O)C1 (stereo not given)	89*	.	-1
CNC[C@H]1Oc2c(NC(=O)c3cnccn3)cccc2C(=O)N([C@@H](C)CO)C[C@H]1C	-3	1	.
COc1cc(S(C)=O)ccc1-c1nc2ccncc2[nH]1 (stereo not given)	17	8	3
C=CCN1C(C(=O)c2ccccc2)=C(OC(=O)c2ccccc2)c2ccccc2S1(=O)=O	108*	-6	.
COc1ccc(CN(C)C[C@@H]2Oc3c(NC(=O)C4CCCCC4)cccc3C(=O)N([C@@H](C)CO)C[C@@H]2C)cc1	17	2	.
CC1(CO)CCCC2(C)C3=C(CC(=O)C12)C(=O)OC3 (stereo not given)	14	1	1
O=C(O)c1ccc2c3c1cccc3c(=O)n1c3ccccc3nc21	16	1	70*
C[C@@H]1CN([C@H](C)CO)C(=O)Cc2cc(NC(=O)Nc3ccc(C(F)(F)F)cc3)ccc2O[C@@H]1CN(C)C(=O)Nc1ccc2c(c1)OCO2	113*	-2	-4
O=C1Cc2c([nH]c3ccc([N+](=O)[O-])cc23)-c2ccccc2N1	99*	-14	23*
C[C@H]1CN([C@@H](C)CO)C(=O)c2cc(NC(=O)Cc3cn(C)c4ccccc34)ccc2O[C@@H]1CN(C)Cc1ccncc1	96*	.	.
CC(NCCc1ccc(O)cc1)C(O)c1ccc(O)cc1 (stereo not given)	-2	.	4
C[C@@H]1CN([C@@H](C)CO)C(=O)c2cccc(NC(=O)CCCCCC(=O)Nc3ccccc3N)c2O[C@H]1CN(C)S(=O)(=O)c1ccc(F)cc1	29	1	.
O=C(O)CN(Cc1ccccc1Cl)S(=O)(=O)c1ccc(Br)cc1	23	2	-2
C[C@@H]1CN([C@@H](C)CO)C(=O)c2cccc(NS(=O)(=O)c3ccc(F)cc3)c2O[C@H]1CN(C)C(=O)Nc1ccc(C(F)(F)F)cc1	2	0	.
Cc1ccc(-c2nn(CC(=O)Nc3ccc(C)cc3C)c(=O)c3ccccc23)cc1	111*	-3	0
Cc1ccc(N(CC(=O)NC2CCCC2)S(C)(=O)=O)cc1	-5	1	0
Cc1cccc(NC(c2ccccc2C)c2ccc3ccc(C)nc3c2O)n1 (stereo not given)	121*	-13	15
Cc1ccc2nc(-c3ccc(NC(=O)CCN4C(=O)c5ccccc5C4=O)cc3)[nH]c2c1	63	1	4
C[C@H](CO)N1C[C@H](C)[C@H](CN(C)Cc2ccc(Cl)c(Cl)c2)Oc2ccc(NC(=O)Nc3cccc4ccccc34)cc2CC1=O	40	0	1
COc1ccc(NC(=O)N(C)C[C@H]2Oc3ccc(N(C)C)cc3C(=O)N([C@H](C)CO)C[C@@H]2C)cc1	10	0	.
Cc1cccc(C)c1OCC(=O)NCc1ccccn1	-4	1	3
C[C@@H]1CN([C@@H](C)CO)C(=O)Cc2cc(NC(=O)Nc3ccc(C(F)(F)F)cc3)ccc2O[C@@H]1CN(C)Cc1ccc(-c2ccccc2)cc1	24	-1	.
SMILES	NOMO-1 viab	PD-1 reversal	STK33 inh
O=C(CCc1ccccc1)CC(CCc1ccccc1)OC1OC(COC2OC(CO)C(O)C(O)C2O)C(O)C(O)C1O (stereo not given)	.	.	-1
C[C@H]1CN([C@@H](C)CO)C(=O)Cc2cc(NC(=O)C3CCCCC3)ccc2O[C@H]1CN(C)S(C)(=O)=O	-16	0	-1
Cc1sc2nc3c4ccccc4c(NCCO)nn3c(=O)c2c1C	-11	0	.
O=c1cc(-c2ccccc2)nc(SCc2nc3ccccc3c(=O)[nH]2)[nH]1	30	.	-1
C[C@@H]1CN([C@H](C)CO)C(=O)c2cc(NC(=O)Cc3ccccc3)ccc2O[C@@H]1CN(C)C(=O)NC1CCCCC1	-10	-1	.
CCOC(=O)c1ccc(NC(=O)CSc2nc3cc4ccccc4cc3[nH]2)cc1	111*	-6	11
C[C@H](CO)N1C[C@H](C)[C@H](CN(C)Cc2ccc3c(c2)OCO3)Oc2ccc(NC(=O)NC3CCCCC3)cc2C1=O	94*	1	-1
COc1ccc(S(=O)(=O)Nc2ccc3c(c2)C(=O)N([C@H](C)CO)C[C@H](C)[C@@H](CN(C)Cc2ccc(C(=O)Nc4ccccc4N)cc2)O3)cc1	17	0	.
Cc1noc(C)c1NC(=O)Nc1ccc2c(c1)C(=O)N([C@@H](C)CO)C[C@H](C)[C@H](CN(C)Cc1ccncc1)O2	-10	2	1
N#Cc1c(-c2ccccc2Cl)cc(C2CC2)nc1N	3	-4	.
COc1ccc(/C=C/C(=O)NCc2ccccc2)cc1	-3	0	.
C[C@@H]1CN([C@H](C)CO)C(=O)c2cc(NC(=O)Nc3ccc(F)cc3)ccc2O[C@@H]1CN(C)Cc1ccc(C(F)(F)F)cc1	?	-2	.
COc1ccc(S(=O)(=O)Nc2ccc3c(c2)C(=O)N([C@H](C)CO)C[C@H](C)[C@@H](CN(C)S(=O)(=O)c2c(C)noc2C)OCCCC[C@@H](C)O3)cc1	18	-1	-1
C[C@@H]1CN([C@@H](C)CO)C(=O)c2cc(NC(=O)NC3CCCCC3)ccc2O[C@@H]1CN(C)C(=O)Nc1ccccc1	-6	0	.
C[C@H](CO)N1C[C@H](C)[C@H](CN(C)Cc2ccc(-c3ccccc3)cc2)Oc2ccc(NC(=O)NC3CCCCC3)cc2CC1=O	87*	-3	-1
C[C@@H]1CN([C@@H](C)CO)C(=O)c2cc(NC(=O)CCN3CCOCC3)ccc2O[C@H]1CN(C)Cc1ccncc1	19	1	.
COc1cc([C@@H]2c3cc4c(cc3[C@H](O)[C@H]3COC(=O)[C@@H]23)OCO4)cc(OC)c1OC	108*	.	3
COc1ccc(CN(C)C[C@H]2Oc3ccc(NC(=O)Nc4cccc5ccccc45)cc3CC(=O)N([C@H](C)CO)C[C@H]2C)cc1	42	.	1
C=C1C(=O)O[C@@H]2C3O[C@]3(C)CC/C=C(/C)CC[C@@H]12 (stereo not given in full)	107*	.	1
CC1(C)CC[C@]2(C(=O)O[C@@H]3O[C@H](CO)[C@@H](O)[C@H](O)[C@H]3O)CC[C@]3(C)C(=CCC4[C@@]5(C)CC[C@H](O[C@@H]6O[C@H](C(=O)O)[C@@H](O[C@@H]7O[C@H](CO)[C@@H](O)[C@H](O)[C@H]7O)[C@H](O)[C@H]6O[C@@H]6O[C@H](CO)[C@@H](O)[C@H](O)[C@H]6O)C(C)(C)C5CC[C@]43C)C2C1 (stereo not given in full)	9	2	-1
C[C@@H]1CCCCO[C@H](CN(C)Cc2ccc(Cl)c(Cl)c2)[C@@H](C)CN([C@H](C)CO)C(=O)c2cc(NC(=O)Nc3ccc(F)cc3)ccc2O1	126*	.	3
CN(C)c1ccc(/C=C2\C(=O)Nc3ccccc32)c2ccccc12	86*	3	3
CC(=O)NCCOc1ccc(C2CCCCC2)cc1	16	0	-1
[N-]=[N+]=NCc1ccccc1C[C@@]1(C(N)=O)N=C(c2ccc(OCCCO)cc2)O[C@@H]1c1ccccc1	.	.	0
